Screening results (PubChem)
Most compounds without a hit are left out; they make up all but 9.3% or so of the library.
HCV inhibitor = inhibitors of hepatitis C virus infection | Huh7.5.1 HCVcc-Cre infection, luciferase reporter, 44 h | Potency, µM (titrated, usually from 41.8 µM), inactives show at the top dose activity change, negative = inhibition, most hits filed as inhibitors | hit rate 3.4% among 340,000; further: potency means the concentration at half of the fitted maximal effect
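Seed cells (1,000/well) for 4 h; treat with compound and infect with HCVcc-Cre, moi about 0.5. Incubate 44 h, then detect luciferase activity.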
VACV Venus inh = inhibitors of vaccinia virus (Venus reporter). Potency, µM (series often up to 36.5 µM), without a hit: top-dose activity change, negative = inhibition, actives largely listed as inhibitors. hit rate 0.46% among 330,000. Vaccinia virus Venus reporter expression, fluorescence. AID 720580; calls by dose curve; tested in A549 cells; further: potency means the concentration at half of the fitted maximal effect; nearly all actives have a fitted effect of over 30% in size
HCMV inh = blocks human cytomegalovirus replication; HFF cells, HCMV-luciferase reporter, 72 h; stronger effect = lower value; hit rate 4.5% among 410,000; activity change, negative = inhibition, % at 57.5 µM; in the data active means activity change below about -60%; inconclusive means no clear call, values can overlap the other calls; inactive means above about -39%
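HFF cells seeded 16 h at 37C, treated with compounds, infected with luciferase-reporter HCMV at MOI 1 PFU/cell; luciferase read at 72 h post infection, normalized to buffer-only and Salinomycin controls.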
Sm TGR block = S. mansoni TGR enzyme inhibition; AID 485364; purified TGR, DTNB reduction, TNB absorbance 405 nm; Potency, µM (doses to about 114 µM), without a hit: at the top dose activity change, negative = inhibition, hits mostly inhibitors; Q962Y6; hit rate 3% among 360,000; further: potency means the concentration at half of the fitted maximal effect; nearly all actives have a fitted effect of over 60% in size
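First, TGR (20 nM dispensed) and NADPH were mixed with compound. Second, a 15 min room-temperature incubation followed. Third, further NADPH and then DTNB were added to start the reaction. Finally, TNB absorbance was monitored kinetically.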
VACV mCherry inh = inhibitors of vaccinia virus infection (mCherry reporter signal); Potency, µM (top dose mostly 36.5 µM), for inactives: top-dose activity change, negative = inhibition, usual class: inhibitors; Vaccinia virus mCherry reporter infection, fluorescence; hit rate 0.63% among 310,000; calls by dose curve; tested in A549 cells; further: potency means the concentration at half of the fitted maximal effect; nearly all actives have a fitted effect of over 35% in size
FMDV inh = blocks foot and mouth disease virus; FMDV antiviral cell-based qHTS; Potency, µM (doses to about 57.9 µM), without a hit: top-dose activity change, negative = inhibition, actives largely listed as inhibitors; hit rate 1.2% among 410,000; calls by dose curve; tested in HEK293T cells; further: read-out not given here; potency means the concentration at half of the fitted maximal effect; nearly all actives have a fitted effect of over 45% in size
* marks the source's active call; other numbers are inactive results; [ ] = dose if it differs, or a comment. Unless noted, the call rests on the fitted dose curve; in most records, active means well fitted curve in the direction sought with a large enough effect; inconclusive means small, poorly fitted or top-dose-only effect, or another doubt; inactive means no such curve, though single readings can be large; an effect the other way counts as inactive or inconclusive. On the % scale 0 is the no-effect control and ±100 the full control effect.

For CCCCCCn1c(=O)n2n(c1=O)C[C@]1(OC(=O)NCc3ccccc3F)CN(S(=O)(=O)c3ccc(C)cc3)C[C@]1(O)C2 the results were VACV Venus inh inconclusive, HCMV inh -13, VACV mCherry inh -15% and FMDV inh -21%.
`CC1(C)CC(=O)C2=C(C1)OC(N)=C(C#N)C2c1cn(-c2ccccc2)nc1-c1ccccc1` (stereo not given) gave HCV inhibitor -4%, VACV Venus inh -15%, HCMV inh 9, Sm TGR block -7%, VACV mCherry inh -24% and FMDV inh 0%.
Screening CC(C)(C)OC(=O)C[C@H]1C/C=C\C[C@@H](CC(=O)NCCO)C(=O)N[C@H](Cc2ccccc2)COC1=O returned HCV inhibitor 8%, VACV Venus inh -9%, HCMV inh -61*, VACV mCherry inh -26% and FMDV inh -17%.
For COc1ccc(CN2CCN(C(=O)CCC(=O)Nc3nnc(C4CCCCC4)s3)CC2)cc1F the results were HCV inhibitor inconclusive, VACV Venus inh -18%, HCMV inh -73*, Sm TGR block -12%, VACV mCherry inh -11% and FMDV inh inconclusive.
COc1cc2c(cc1NC(=O)/C=C/c1ccccc1)oc1ccccc12 was read as HCV inhibitor 7.1µM*, VACV Venus inh -11%, HCMV inh -64*, Sm TGR block -23% and VACV mCherry inh -5%.
COc1ccccc1N1C(=O)NC(=O)/C(=C/c2ccc3c(c2)Cc2ccccc2-3)C1=O was read as HCV inhibitor 3%, VACV Venus inh -3%, HCMV inh 16, Sm TGR block 32µM*, VACV mCherry inh inactive and FMDV inh -12%.
`Cc1nc(SCC(=O)N2c3ccccc3NC(=O)CC2C)c2c(C)c(C)sc2n1` (stereo not given) gave HCV inhibitor -20%, VACV Venus inh -20%, HCMV inh -27, Sm TGR block 0%, VACV mCherry inh -12% and FMDV inh -10%.
`Cc1ccc(S(=O)(=O)NCC(=O)NCc2ccncc2)cc1` gave HCV inhibitor 2%, VACV Venus inh -11%, HCMV inh 21, Sm TGR block -2% and FMDV inh 0%.
N#Cc1ccc(C23OCCN2CCn2nc4ccccc4c23)cc1 (stereo not given) was read as HCV inhibitor 4µM*, VACV Venus inh -9%, HCMV inh 18, VACV mCherry inh -3% and FMDV inh -7%.
Screening O=C(NC(=S)NCCc1ccccc1)c1cccc(Cl)c1 returned HCV inhibitor 17%, VACV Venus inh -11%, HCMV inh -19, Sm TGR block 40µM*, VACV mCherry inh -13% and FMDV inh 41%.
For CCCc1nc(SCC(=O)NC2CCCC2)c2ccccc2n1 the results were HCV inhibitor -22%, VACV Venus inh -14%, HCMV inh inconclusive, Sm TGR block 5%, VACV mCherry inh -7% and FMDV inh -27%.
For CC[C@H](C)C(=O)O[C@H]1CCC=C2C=C[C@H](C)[C@H](CC[C@@H]3C[C@@H](O)CC(=O)O3)[C@H]21 the results were HCV inhibitor 0.56µM*, VACV Venus inh -20%, HCMV inh inconclusive, Sm TGR block 4%, VACV mCherry inh -5% and FMDV inh -28%.
Screening O=C(CSCc1ccc(Cl)cc1)c1ccco1 returned Sm TGR block -28%.
Screening Cc1cc[n+](C2=C([O-])c3ccccc3C(=O)/C2=N\S(=O)(=O)c2cccs2)cc1C returned HCV inhibitor 11µM*, VACV Venus inh -17%, HCMV inh 4, Sm TGR block -29%, VACV mCherry inh -14% and FMDV inh -24%.
For CCc1ccccc1N1CC(c2nc3ccccc3n2CCC2CCCCC2)CC1=O (stereo not given) the results were VACV Venus inh inconclusive, HCMV inh -108*, Sm TGR block -3%, VACV mCherry inh inactive and FMDV inh inconclusive.
`O=C(CC(c1ccc(F)cc1)c1ccco1)Nc1nccs1` (stereo not given) gave HCV inhibitor -25%, VACV Venus inh 3%, HCMV inh -29, Sm TGR block 40µM*, VACV mCherry inh -4% and FMDV inh -8%.
O=C(N/C=C/c1ccco1)Nc1cccc(Cl)c1 was read as HCV inhibitor -12%, HCMV inh 25, Sm TGR block 45µM* and FMDV inh 30%.
`O=C(Nc1cccc2ccccc12)c1ccc([N+](=O)[O-])s1` gave HCV inhibitor inconclusive, VACV Venus inh inconclusive, HCMV inh -98*, Sm TGR block -10%, VACV mCherry inh inconclusive and FMDV inh -16%.
